Results published in PubChem BioAssay AID1159580 (chemical genetic matrix, 2015).
Where “and” joins values, the source holds several entries; their conditions need not be identical. Identical values can stand only once. Screen size: about 5,500 compounds; about 2,000 (36%) were called active. Another 18% or so got no clear call; they are omitted. Cut-off read from the data, not from the text of the source: active = normalized growth mostly below about 0.91 (no sharp cut-off); inconclusive = no clear call, values can overlap the other calls; inactive = mostly above about 0.92. Some of the results follow.

Experiment: chemical genetic growth profiling, strain panel (AID 1159580);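 note: tested at 20 µM; growth read once vehicle control cultures reached saturation at 30 °C; 1 = growth at the plate median or of vehicle wells; lower values mean less growth of the strain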
Conditions: S. cerevisiae deletion strains, growth OD

Measured: normalized growth

C[C@@H]1C(=O)OC2[C@H](O)C34[C@@H]5OC(=O)[C@@]3(O[C@@H]3OC(=O)[C@H](O)[C@@]34[C@H](C(C)(C)C)[C@H]5O)[C@]21O (stereo partly drawn)
inactive: locus YAL013W, strain DEP1, hits give low values 0.998 | locus YAL021C, strain ccr4, hits give low values 0.952 | locus YAL026C, strain drs2, hits give low values 0.978 | locus YAL030W, strain snc1, hits give low values 0.973 | locus YBL061C, strain skt5, hits give low values 0.975 | locus YBR009C, strain hhf1, hits give low values 0.959 | locus YBR021W, strain FUR4, hits give low values 0.983 | locus YBR023C, strain chs3, hits give low values 0.986 | locus YBR171W, strain sec66, hits give low values 0.974 | locus YBR229C, strain ROT2, hits give low values 1 | locus YBR231C, strain swc5, hits give low values 0.976 | locus YBR279W, strain paf1, hits give low values 0.98 | locus YCL011C, strain gbp2, hits give low values 0.972 | locus YCL016C, strain dcc1, hits give low values 0.975 | locus YCL029C, strain bik1, hits give low values 1.02 | locus YCL061C, strain MRC1, hits give low values 0.96 | locus YCL069W, strain vba3, hits give low values 0.976 | locus YCR088W, strain abp1, hits give low values 0.983 | locus YDL005C, strain med2, hits give low values 0.964 | locus YDL035C, strain GPR1, hits give low values 1 | locus YDL040C, strain nat1, hits give low values 0.975 | locus YDL074C, strain BRE1, hits give low values 0.999 | locus YDL101C, strain DUN1, hits give low values 1.01 | locus YDL134C, strain PPH21, hits give low values 0.999 | locus YDL185W, strain tfp1, hits give low values 1.02 | locus YDL192W, strain arf1, hits give low values 1.01 | locus YDR001C, strain nth1, hits give low values 0.973 | locus YDR069C, strain doa4, hits give low values 0.983 | locus YDR101C, strain arx1, hits give low values 1.01 | locus YDR137W, strain rgp1, hits give low values 0.935 | locus YDR159W, strain sac3, hits give low values 0.946 | locus YDR162C, strain NBP2, hits give low values 0.987 | locus YDR195W, strain ref2 0.942 | locus YDR297W, strain sur2, hits give low values 0.97 | locus YDR318W, strain mcm21, hits give low values 1.01 | locus YDR334W, strain swr1, hits give low values 0.976 | locus YDR335W, strain msn5, hits give low values 0.965 | locus YDR388W, hits give low values 1.01 | locus YDR392W, strain spt3, hits give low values 0.949 | locus YDR502C, strain sam2, hits give low values 1.03 | locus YEL003W, strain gim4, hits give low values 0.961 | locus YEL037C, strain rad23, hits give low values 0.976 | locus YEL061C, strain CIN8 (second series), hits give low values 0.965 | locus YEL061C, strain CIN8, hits give low values 0.992 | locus YER015W, strain faa2, hits give low values 0.989 | locus YER016W, strain bim1, hits give low values 0.975 | locus YER110C, hits give low values 1.01 | locus YER111C, strain swi4, hits give low values 0.964 | locus YER155C, strain BEM2 (second series), hits give low values 1.02 | locus YER155C, strain BEM2, hits give low values 1 | locus YER167W, strain BCK2, hits give low values 0.996 | locus YFR010W, strain ubp6, hits give low values 0.985 | locus YGL078C, strain dbp3, hits give low values 1.01 | locus YGL086W, strain mad1, hits give low values 1.03 | locus YGL167C, strain pmr1, hits give low values 0.972 | locus YGL173C, strain kem1, hits give low values 0.953 | locus YGL227W, strain vid30, hits give low values 0.955 | locus YGL240W, strain doc1, hits give low values 0.981 | locus YGL248W, strain PDE1, hits give low values 1.01 | locus YGL253W, strain hxk2, hits give low values 0.974 | locus YGR078C, strain PAC10, hits give low values 1 | locus YGR135W, strain pre9, hits give low values 1.02 | locus YGR252W, strain gcn5, hits give low values 1.01 | locus YHR013C, strain ard1, hits give low values 0.957 | locus YHR027C, strain rpn1, hits give low values 0.987 | locus YHR030C, strain SLT2, hits give low values 1 and 1.05 | locus YHR079C, strain IRE1 (second series), hits give low values 1.02 | locus YHR079C, strain IRE1, hits give low values 1.03 | locus YHR094C, strain hxt1, hits give low values 1.01 | locus YHR129C, strain ARP1, hits give low values 1 | locus YHR142W, strain chs7, hits give low values 0.956 | locus YHR200W, strain rpn10, hits give low values 1.01 | locus YIL066C, strain RNR3, hits give low values 1 | locus YIL073C, strain SPO22, hits give low values 1.06 | locus YIL125W, strain kgd1, hits give low values 1.01 | locus YIR030C, strain dcg1, hits give low values 1.02 | locus YJL092W, strain hpr5, hits give low values 0.975 | locus YJL095W, strain BCK1 (second series), hits give low values 0.955 | locus YJL095W, strain BCK1, hits give low values 0.992 and 1.03 | locus YJL115W, strain asf1, hits give low values 0.956 | locus YJL129C, strain trk1, hits give low values 0.974 | locus YJL134W, strain LCB3, hits give low values 1 | locus YJL154C, strain vps35, hits give low values 0.977 | locus YJL164C, strain tpk1, hits give low values 0.969 | locus YJL166W, strain qcr8, hits give low values 0.992 | locus YJL168C, strain set2, hits give low values 1.01 | locus YJL187C, strain SWE1 (second series), hits give low values 1.01 | locus YJR043C, strain POL32, hits give low values 0.994
